Measured values from ChEMBL document CHEMBL3988442, “University of Dundee, Small-Polar-MMV Screening Library” (2021).
For some assays here: Entries with a potency or affinity are not part of this list.

Legend:
Parameters in all cases: scale not given: direction of the effect not stated beside the values
[1] = molecular target: Protein translocase subunit SecA (Escherichia coli (strain K12)) (UniProt P10408); experiment: Assay to Identify E. coli SecA ATPase Inhibitors; format: functional; settings: 30 µM
[2] = molecular target: T1, Ubiquitin-activating enzyme e1, putative (Leishmania donovani (strain BPK282A1)) (UniProt E9BSI1); experiment: Leishmania donovani Ubiquitin Activating Enzyme (LdE1); format: functional; settings: 30 µM
T1 sequence (whole entry): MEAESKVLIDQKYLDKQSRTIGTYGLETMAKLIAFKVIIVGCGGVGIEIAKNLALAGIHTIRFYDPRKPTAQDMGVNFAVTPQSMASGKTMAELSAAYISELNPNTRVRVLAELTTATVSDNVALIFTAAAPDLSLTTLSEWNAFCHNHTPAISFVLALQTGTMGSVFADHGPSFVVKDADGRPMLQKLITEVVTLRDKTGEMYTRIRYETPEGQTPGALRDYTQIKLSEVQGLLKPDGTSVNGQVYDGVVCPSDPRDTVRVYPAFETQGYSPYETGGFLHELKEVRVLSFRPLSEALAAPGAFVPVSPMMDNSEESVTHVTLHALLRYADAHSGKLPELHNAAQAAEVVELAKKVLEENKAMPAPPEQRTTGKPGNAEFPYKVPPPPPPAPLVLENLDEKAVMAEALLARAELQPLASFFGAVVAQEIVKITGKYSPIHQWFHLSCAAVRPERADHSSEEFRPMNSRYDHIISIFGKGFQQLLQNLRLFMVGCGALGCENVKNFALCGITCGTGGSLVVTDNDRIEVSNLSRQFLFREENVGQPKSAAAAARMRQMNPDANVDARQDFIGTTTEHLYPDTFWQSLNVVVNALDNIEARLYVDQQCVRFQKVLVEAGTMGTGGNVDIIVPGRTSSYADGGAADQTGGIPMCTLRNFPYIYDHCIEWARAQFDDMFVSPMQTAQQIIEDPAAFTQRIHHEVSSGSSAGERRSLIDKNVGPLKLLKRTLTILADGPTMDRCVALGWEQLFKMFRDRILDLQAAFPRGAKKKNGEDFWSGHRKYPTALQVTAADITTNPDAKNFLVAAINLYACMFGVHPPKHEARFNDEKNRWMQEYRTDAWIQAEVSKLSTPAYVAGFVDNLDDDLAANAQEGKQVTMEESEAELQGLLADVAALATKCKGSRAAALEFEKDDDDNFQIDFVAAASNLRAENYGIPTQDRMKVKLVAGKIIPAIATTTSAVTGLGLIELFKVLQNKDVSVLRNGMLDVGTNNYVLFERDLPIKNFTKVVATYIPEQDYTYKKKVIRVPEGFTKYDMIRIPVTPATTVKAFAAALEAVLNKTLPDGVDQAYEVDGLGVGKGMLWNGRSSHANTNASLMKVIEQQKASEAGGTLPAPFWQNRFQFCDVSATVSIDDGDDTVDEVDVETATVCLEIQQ

[3] = molecular target: AMP-activated protein kinase, AMPK (Homo sapiens) (UniProt P54646+O43741+P54619+Q9UGJ0+Q9Y478+Q13131+Q9UGI9); experiment: AMP-dependent Kinase enzyme assay. An in vitro enzyme assay that detects ADP turnover that is directly proportional to AMPK activity. This uses naive AMPK that is activated during the assay with MK-8722; format: functional; settings: 30 µM
[4] = molecular target: Sialic acid-binding Ig-like lectin 9 (Homo sapiens) (UniProt Q9Y336); experiment: Hs-Siglec9 ALPHAscreen SOP 20170721; settings: 10 µM
Trypanosoma cruzi = experiment: Trypanosoma cruzi phosphomannomutase and mannose-1-phosphate guanylyltransferase assay; format: functional; settings: 10 µM
[5] = molecular target: T2, Arginase-2, mitochondrial (Homo sapiens) (UniProt P78540); experiment: in vitro enzyme assay to detect the production of urea directly proportional to the activity of Arginase II; format: functional; settings: 33.3 µM; note: in the data most compounds retested in dose-response had high values
T2 sequence (whole entry): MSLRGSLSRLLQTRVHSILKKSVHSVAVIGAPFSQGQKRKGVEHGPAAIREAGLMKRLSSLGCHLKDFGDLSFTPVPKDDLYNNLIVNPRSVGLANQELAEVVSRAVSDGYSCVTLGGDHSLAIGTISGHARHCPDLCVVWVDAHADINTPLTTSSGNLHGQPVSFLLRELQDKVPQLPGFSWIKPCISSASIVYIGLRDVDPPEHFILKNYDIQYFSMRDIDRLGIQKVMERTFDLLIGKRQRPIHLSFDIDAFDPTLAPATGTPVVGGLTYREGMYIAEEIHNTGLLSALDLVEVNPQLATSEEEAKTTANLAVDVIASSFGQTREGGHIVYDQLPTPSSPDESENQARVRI

[6] = molecular target: T3, Proteasome subunit beta (Trypanosoma cruzi) (UniProt O96673); experiment: Trypanosoma cruzi proteasome chymotrypsin-like activity (TcProtChymo) assay.; note: in the data most compounds retested in dose-response had high values; format: functional; settings: 9.37 µM
T3 sequence (whole entry): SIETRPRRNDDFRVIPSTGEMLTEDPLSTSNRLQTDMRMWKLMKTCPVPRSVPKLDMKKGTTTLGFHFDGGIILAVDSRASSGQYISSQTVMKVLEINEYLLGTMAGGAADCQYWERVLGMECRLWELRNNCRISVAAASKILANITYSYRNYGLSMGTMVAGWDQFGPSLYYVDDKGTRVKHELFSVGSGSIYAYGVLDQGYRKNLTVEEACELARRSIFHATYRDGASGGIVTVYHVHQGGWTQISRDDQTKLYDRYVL

Homo sapiens = organism: Homo sapiens; experiment: To identify inhibition of the IFN signalling (Jak-Stat) pathway via expression of an eGFP reporter gene under the control of an IFN-stimulated response element (ISRE) containing MxA promoter.; format: functional; settings: 30 µM
[7] = molecular target: T4, Tyrosyl-tRNA synthetase, putative (Trypanosoma cruzi (strain CL Brener)) (UniProt Q4DSP6); experiment: Trypanosoma cruzi tyrosyl tRNA synthetase (TcYRS) _High Tyrosine SOP; format: functional; settings: 30 µM; note: in the data most compounds retested in dose-response had high values
T4 sequence (whole entry): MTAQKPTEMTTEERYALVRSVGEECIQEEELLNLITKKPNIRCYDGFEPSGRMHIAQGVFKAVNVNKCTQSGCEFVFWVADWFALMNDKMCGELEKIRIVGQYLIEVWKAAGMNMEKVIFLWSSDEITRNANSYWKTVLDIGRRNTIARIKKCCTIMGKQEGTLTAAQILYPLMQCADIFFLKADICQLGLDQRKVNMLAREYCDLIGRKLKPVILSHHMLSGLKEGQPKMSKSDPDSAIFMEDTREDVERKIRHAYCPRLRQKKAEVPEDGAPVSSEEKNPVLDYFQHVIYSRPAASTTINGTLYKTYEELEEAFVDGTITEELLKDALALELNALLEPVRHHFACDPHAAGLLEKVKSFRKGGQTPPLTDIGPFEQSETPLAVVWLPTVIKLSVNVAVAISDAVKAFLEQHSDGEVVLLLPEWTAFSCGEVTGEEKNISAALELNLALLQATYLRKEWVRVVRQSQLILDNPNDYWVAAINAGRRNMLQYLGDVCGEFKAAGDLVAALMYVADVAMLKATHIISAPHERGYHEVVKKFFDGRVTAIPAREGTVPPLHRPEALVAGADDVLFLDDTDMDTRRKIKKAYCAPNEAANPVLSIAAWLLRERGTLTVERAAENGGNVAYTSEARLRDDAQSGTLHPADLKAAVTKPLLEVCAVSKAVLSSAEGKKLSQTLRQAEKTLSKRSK

[8] = molecular target: T4, Tyrosyl-tRNA synthetase, putative (Trypanosoma cruzi (strain CL Brener)); experiment: Trypanosoma cruzi tyrosyl tRNA synthetase (TcYRS) SOP; format: functional; settings: 30 µM
[9] = molecular target: Chromo domain-containing protein 1 (Saccharomyces cerevisiae (strain ATCC 204508 / S288c) (Baker's yeast)) (UniProt P32657); experiment: ScCHD-1 Enzyme Inhibition Assay; format: functional; settings: 30 µM; note: in the data most compounds retested in dose-response had high values
Chromo domain-containing protein 1 (Saccharomyces cerevisiae (strain ATCC 204508 / S288c) (Baker's yeast)), sequence (P32657 whole entry, the tested form may be a part): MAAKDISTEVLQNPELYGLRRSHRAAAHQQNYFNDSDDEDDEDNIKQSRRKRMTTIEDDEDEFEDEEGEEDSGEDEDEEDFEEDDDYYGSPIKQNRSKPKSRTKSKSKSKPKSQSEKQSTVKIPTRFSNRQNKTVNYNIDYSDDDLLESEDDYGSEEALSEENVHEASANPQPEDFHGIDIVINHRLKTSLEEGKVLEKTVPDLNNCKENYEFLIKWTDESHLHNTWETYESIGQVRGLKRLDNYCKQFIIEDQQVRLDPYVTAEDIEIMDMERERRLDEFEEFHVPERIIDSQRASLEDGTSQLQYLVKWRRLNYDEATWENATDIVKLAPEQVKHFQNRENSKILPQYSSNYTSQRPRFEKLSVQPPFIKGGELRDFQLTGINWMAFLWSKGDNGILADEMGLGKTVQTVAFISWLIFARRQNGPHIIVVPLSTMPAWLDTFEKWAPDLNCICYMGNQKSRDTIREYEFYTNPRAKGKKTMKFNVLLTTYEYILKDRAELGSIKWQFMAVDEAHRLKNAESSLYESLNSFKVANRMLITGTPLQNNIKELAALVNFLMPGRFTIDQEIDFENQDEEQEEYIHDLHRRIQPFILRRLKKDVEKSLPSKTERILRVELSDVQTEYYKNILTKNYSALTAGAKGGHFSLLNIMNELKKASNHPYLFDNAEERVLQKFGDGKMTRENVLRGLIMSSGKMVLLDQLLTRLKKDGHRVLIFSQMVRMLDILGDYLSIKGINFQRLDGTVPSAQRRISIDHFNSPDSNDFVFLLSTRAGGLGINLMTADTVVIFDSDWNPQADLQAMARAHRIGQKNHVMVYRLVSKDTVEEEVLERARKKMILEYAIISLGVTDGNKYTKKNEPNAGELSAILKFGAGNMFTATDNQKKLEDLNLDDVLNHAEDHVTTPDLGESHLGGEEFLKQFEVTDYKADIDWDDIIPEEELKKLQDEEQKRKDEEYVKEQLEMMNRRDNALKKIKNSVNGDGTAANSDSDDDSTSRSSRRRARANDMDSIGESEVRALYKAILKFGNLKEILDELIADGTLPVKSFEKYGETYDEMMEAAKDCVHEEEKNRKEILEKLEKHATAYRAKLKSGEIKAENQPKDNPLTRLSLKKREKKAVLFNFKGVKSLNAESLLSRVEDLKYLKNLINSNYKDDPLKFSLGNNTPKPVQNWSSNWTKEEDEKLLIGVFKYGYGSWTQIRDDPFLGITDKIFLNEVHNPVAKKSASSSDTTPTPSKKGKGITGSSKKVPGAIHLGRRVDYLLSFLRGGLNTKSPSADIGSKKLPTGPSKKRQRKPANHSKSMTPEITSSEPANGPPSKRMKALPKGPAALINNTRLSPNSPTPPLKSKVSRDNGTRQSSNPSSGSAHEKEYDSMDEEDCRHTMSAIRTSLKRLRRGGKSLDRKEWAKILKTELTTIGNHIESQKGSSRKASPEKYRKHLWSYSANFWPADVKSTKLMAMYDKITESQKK

Sialic acid-binding Ig-like lectin 9 (Homo sapiens), sequence (Q9Y336 whole entry): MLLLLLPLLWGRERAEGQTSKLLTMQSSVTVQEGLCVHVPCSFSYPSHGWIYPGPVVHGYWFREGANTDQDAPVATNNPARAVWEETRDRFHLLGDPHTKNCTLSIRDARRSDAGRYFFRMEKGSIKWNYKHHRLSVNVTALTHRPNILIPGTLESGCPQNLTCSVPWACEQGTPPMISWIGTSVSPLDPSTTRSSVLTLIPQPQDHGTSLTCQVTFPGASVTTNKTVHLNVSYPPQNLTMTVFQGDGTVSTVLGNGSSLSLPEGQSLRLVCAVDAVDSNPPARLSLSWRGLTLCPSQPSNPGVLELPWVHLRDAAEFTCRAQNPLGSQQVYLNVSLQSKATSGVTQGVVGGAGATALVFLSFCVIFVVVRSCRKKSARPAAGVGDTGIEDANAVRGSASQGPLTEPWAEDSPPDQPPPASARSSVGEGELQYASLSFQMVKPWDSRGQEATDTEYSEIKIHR
Protein translocase subunit SecA (Escherichia coli (strain K12)), sequence (P10408 whole entry): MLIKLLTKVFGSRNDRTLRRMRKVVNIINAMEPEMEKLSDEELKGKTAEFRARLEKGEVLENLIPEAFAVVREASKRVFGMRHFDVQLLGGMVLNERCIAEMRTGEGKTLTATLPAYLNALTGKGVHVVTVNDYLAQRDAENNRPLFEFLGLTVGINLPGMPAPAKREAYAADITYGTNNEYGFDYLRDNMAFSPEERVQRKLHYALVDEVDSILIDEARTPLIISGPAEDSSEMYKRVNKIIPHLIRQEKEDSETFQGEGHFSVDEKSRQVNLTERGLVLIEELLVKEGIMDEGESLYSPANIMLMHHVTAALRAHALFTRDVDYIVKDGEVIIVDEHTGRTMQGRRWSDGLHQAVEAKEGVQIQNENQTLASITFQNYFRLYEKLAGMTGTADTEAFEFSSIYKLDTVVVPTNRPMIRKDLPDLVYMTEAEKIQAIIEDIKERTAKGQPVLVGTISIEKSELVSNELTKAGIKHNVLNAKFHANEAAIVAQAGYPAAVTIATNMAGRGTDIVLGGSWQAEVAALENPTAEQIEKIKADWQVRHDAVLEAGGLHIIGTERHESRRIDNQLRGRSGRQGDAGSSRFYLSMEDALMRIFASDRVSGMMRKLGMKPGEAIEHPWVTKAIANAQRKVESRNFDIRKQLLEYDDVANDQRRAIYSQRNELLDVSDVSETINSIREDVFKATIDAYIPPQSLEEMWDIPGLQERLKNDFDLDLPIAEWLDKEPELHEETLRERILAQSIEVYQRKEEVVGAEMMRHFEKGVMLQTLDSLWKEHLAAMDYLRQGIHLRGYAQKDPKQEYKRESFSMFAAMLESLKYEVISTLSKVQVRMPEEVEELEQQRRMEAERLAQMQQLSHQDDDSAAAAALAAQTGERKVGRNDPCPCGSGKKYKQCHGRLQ

SMILES	Percent Effect [1] [%]	Percent Effect [2] [%]	Percent Effect [3] [%]	Percent Effect [4] [%]	Percent Effect (Trypanosoma cruzi) [%]	Percent Effect [5] [%]	Percent Effect [6] [%]	Percent Effect (Homo sapiens) [%]	Percent Effect [7] [%]	Percent Effect [8] [%]	Percent Effect [9] [%]
COc1ccc(CNCc2ccnc(N3CCOCC3)c2)c(OC)c1	-4.43	8.11	-10.3	1.04	-3.49	3.21	7.75	28.2	3.45	6.17	-4.72
CCN(C(=O)CS(=O)(=O)Cc1cc(Cl)c2c(c1)OCCCO2)C1CC1	2.17	5.06	-1.41	-13.2	-7.84	5.32	7.62	8.01	3.45	16.5	-6.8
c1ccc(-c2nc(CN3CCCC3Cn3cncn3)cs2)cc1 (configuration not stated)	-2.21	-17.7	-1.4	4.03	3.68	-2.28	1.39	-16.9	4.43	3.8	25.8
Cc1ccsc1CNc1cc(N2CCCC2CO)ncn1 (configuration not stated)	-9.04	11.4	-19.2	6.66	1.33	-1.07	8.23	12.1	0	17.7	-31
COCCOCC(=O)Nc1ccc(Br)cc1F	-4.21	10.5	-1.83	4.08	3.8	-5.92	1.63	9.23	1.06	7.79	-2.27
N#CC1(C(=O)N2CCN(c3nccs3)CC2)CCCCC1	-1.57	13.2	7.71	8.98	-2.26	2.68	11	-3.2	7.35	17.1	-6.21
CCOc1ccccc1C(CC(=O)Nc1nc(C)cs1)NC(C)=O (configuration not stated)	-1.09	5.26	-0.999	0.981	-2.63	4.21	6.85	10.1	3.43	9.76	-5.47
Cc1nc(C2CCCN2CCCNS(C)(=O)=O)no1 (configuration not stated)	-3.7	15.8	-4.74	1.41	7.14	4.98	20.4	-7.41	4.41	19.5	-5.18
CC(=O)N(C)c1nc(CN2CCOC(Cn3cc(C)cn3)C2)cs1 (configuration not stated)	-1.65	28.6	-5.25	-17.3	3.82	-6.95	17.4	16.8	8.57	30.6	-22.3
Cn1cnnc1C1CCCN(C(=O)c2ccc3c(c2)OCCCO3)C1 (configuration not stated)	-6.73	18.2	-5.65	-3.72	3.04	0.21	15.3	-4.88	4.76	23.5	-15.9
CS(=O)(=O)CCN1CCC2(CCCN(C3CCOCC3)C2=O)C1 (configuration not stated)	-4.3	2.74	-4.09	8.46	2.98	-2	3.85	13.4	2.08	11.1	-0.555
CCn1ccnc1CN1CCN(CC(=O)NC(C)(C#N)C2CC2)CC1 (configuration not stated)	1.69	15.8	-1.29	-1.29	-8.84	-3.45	18.9	16.7	5.39	9.76	-5.07
Cc1ccc(CNS(=O)(=O)CC2=NC(=O)n3cccc3C2=O)cc1	0.952	-9.33	7.77	4.14	-1.77	-4.4	7.21	-19.8	-2.12	0	2.54
O=C(NCCNc1ncccn1)C1CCN(c2ncccn2)CC1	-4.14	10.8	-3.16	5.87	7.71	-4.62	5.57	26.3	-10.9	13.4	1.05
Cc1cccc(C(=O)NCc2ccc(S(N)(=O)=O)cc2)n1	-5.17	20.8	1.31	-0.564	-0.187	2.85	4.39	8.2	9.71	24.4	-6.84
NC(=O)c1cc(C2CCCN(C(=O)CCc3ccsc3)C2)n[nH]1 (configuration not stated)	-9.05	5.2	5.08	-5.24	-5.43	-1.78	-5.57	30.9	3.88	7.32	-4.93
CN(CC1COc2ccccc2O1)C(=O)NCCCn1ccnc1 (configuration not stated)	-1.25	0	12.1	-8.39	-4.7	-3.06	-0.835	27.3	-3.43	-7.32	7.75
COc1ccnc(N2CCN(C(=O)CCc3nccs3)CC2)n1	0.0461	8.11	-3.33	0.0327	-1.54	-2.38	12.1	14.1	2.65	7.32	-3.79
CCSCCC(=O)Nc1ncn(CC(=O)NCc2ccccc2)n1	-4.92	16	-4.62	16.7	8.86	3.65	25.1	5.59	12.6	28.4	-2.42
Cc1nc2ccccc2nc1CN1CCCC1c1c(C)nn(C)c1C (configuration not stated)	-4.48	1.27	5.44	6.81	5.44	-1.94	2.23	3.07	5.21	17.7	-26.1
COc1ccc(C[C@H]2CN(c3nnc(C)s3)CC[C@@H]2OC)cc1	-4.17	5.33	-2.8	-1.52	2.7	-49.6	5.81	3.46	-34.4	7.5	86.4
Cc1nc(CN2CCN(C(=O)c3ccn(C)c(=O)c3)CC2)cs1	-3.89	19	-4.58	-0.681	2.15	-4.52	15.9	10.6	9.38	15.2	-25.7
